Test results published in PubChem BioAssay AID493170 (National Center for Advancing Translational Sciences (NCATS), 2011).
Records with an inconclusive call do not appear. A call without a number means that no potency is given here. The source made the active and inactive calls. The call rests on the fitted dose curve; in most records, active means well fitted inhibition curve with a large enough effect; inconclusive means small, poorly fitted or top-dose-only effect, or effect the other way; inactive means flat fitted curve, though single readings scatter.

These compounds were tested against Ubiquitin carboxyl-terminal hydrolase 2 (Homo sapiens) (UniProt O75604) (assay: Ub-rhodamine 110 based assay for inhibitors Ubiquitin-specific Protease USP2a). Conditions: USP2a Ub-rhodamine110 cleavage, fluorescence; series mostly up to 38.3 µM.
Ubiquitin carboxyl-terminal hydrolase 2 (Homo sapiens), sequence (O75604 whole entry, looked up): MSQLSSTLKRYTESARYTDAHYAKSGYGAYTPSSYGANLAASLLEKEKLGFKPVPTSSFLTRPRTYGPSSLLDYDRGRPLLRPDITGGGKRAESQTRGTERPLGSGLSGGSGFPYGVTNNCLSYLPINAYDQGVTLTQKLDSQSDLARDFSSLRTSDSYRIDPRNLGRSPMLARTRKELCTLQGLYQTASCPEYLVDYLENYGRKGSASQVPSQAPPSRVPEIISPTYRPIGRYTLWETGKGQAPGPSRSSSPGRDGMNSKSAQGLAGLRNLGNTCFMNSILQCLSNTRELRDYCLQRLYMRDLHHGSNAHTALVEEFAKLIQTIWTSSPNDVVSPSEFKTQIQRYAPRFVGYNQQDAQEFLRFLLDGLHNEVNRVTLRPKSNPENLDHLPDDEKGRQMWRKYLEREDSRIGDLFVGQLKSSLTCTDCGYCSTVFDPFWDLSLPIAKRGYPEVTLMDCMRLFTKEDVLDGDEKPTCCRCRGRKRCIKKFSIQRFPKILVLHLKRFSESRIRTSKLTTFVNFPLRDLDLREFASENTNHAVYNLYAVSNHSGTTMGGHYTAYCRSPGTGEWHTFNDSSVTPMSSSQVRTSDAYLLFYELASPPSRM
From the text: NIH Molecular Libraries Probe Centers Network [MLPCN] NIH Chemical Genomics Center [NCGC] MLPCN Grant: XO1-MH079852-01 PI Name: Nicholson, Ben. Progenra Inc, Malvern, PA NCGC Assay Overview: Homeostasis of cellular proteins is maintained through a combination of synthesis and degradation. The pathway that accounts for the majority of protein degradation is the ubiquitin-proteasomal pathway. Ubiquitin (Ub) is highly conserved in all cells and the generation of a multi-Ub chain typically targets proteins for degradation by the proteasome. However, ubiquitination is highly reversible and dynamic. Deubiquitination, the reverse process, is catalyzed through the action of enzymes referred to as isopeptidases or deubiquitinating enzymes (DUBs). This group of enzymes is collectively responsible for maintaining adequate pools of free ubiquitin and regulating the ubiquitination status of cellular proteins. The class of DUBs referred to as the ubiquitin-specific proteases (USP) family functions endoproteolytically to cleave Ub chains from a wide range of protein substrates. USP2a deubiquitinates fatty acid synthase (FASN) which has recently been identified as an emerging oncology target. To identify inhibitors of USP2a a cell-free assay was employed. This assay measures cleavage of a profluorescent substrate (Ub-Rhodamine 110; Boston Biochem Cat#: U-555) by USP2a. The assay gives a fluorescent read-out at excitation/emission wavelengths of 485/531. The USP2a enzyme was provided by Progenra, Inc. licensed for sale by LifeSensors, Inc.
NCGC Assay Protocol: The assay buffer, prepared fresh at the day of the assay, contains 20mM Tris-HCl pH 8.0, 2mM CaCl2, 2mM beta-Mercaptoethanol, 0.05% CHAPS. 3uL of 10 nM (5 nM final) USP2a, was dispensed into a medium-binding black solid Kalypsys 1,536 well plate using the Kalypsys dispenser. The assay plate was then pinned with 23nL compounds in DMSO with a Kalypsys pintool in columns 5-48 (0.3% final DMSO concentration). The negative control was buffer/DMSO only in column 3. The assay plate is incubated at RT for 30min. Subsequently, 3uL of 300 nM Ub-Rhod110 (150 nM final) was dispensed into the plate using a Kalypsys dispenser. Plates were read after every minute for 7 min on a ViewLux (Perkin Elmer) plate reader using the following wavelengths: Ex 485nm /Em 531nm. Data were normalized to the AC100 inhibition (buffer alone). Concentration-response curves were fitted to the normalized data and the concentration-response curves were then classified based on curve quality (r2), response magnitude and degree of measured activity. The time zero reading was used to flag fluorescence artifacts.
Further: nearly all actives have a fitted effect of over 50% in size.
Potency means the concentration at half of the fitted maximal effect.

Row | Structure (SMILES) | Potency
1 | CC1(C)CC(=O)C2=C(C1)Oc1ncn(CCCO)c(=N)c1C2c1ccccc1 (stereo not given) | inactive
2 | COc1ccc(/C=C\C(=O)O[C@@H]2C(O)C(O[C@@H]3OC(C)[C@H](O[C@@H]4OCC(O[C@H]5O[C@H](CO)[C@@H](O)C(O)C5O)C(O)C4O)C(O)C3O)[C@H](OC(=O)[C@]34CCC(C)(C)C[C@@H]3C3=CCC5[C@@]6(C)CC(O)C(O[C@@H]7OC(CO)C(O)[C@H](O)[C@H]7O)[C@@](C)(C(=O)O)C6CC[C@@]5(C)[C@]3(CO)CC4)O[C@H]2C)cc1 (stereo not given in full) | inactive
3 | CCC(C)c1ccc(O)c(N)c1 (stereo not given) | inactive
4 | CC(C)CC(=O)Nc1cccc(-c2nc3ccccc3o2)c1 | inactive
5 | Cc1ccc([C@@H]2CC=C(C(=O)O)[C@H](c3ccc(C(C)(C)C)cc3)N2S(=O)(=O)c2ccc(C)cc2)cc1 | 10 µM (active)
6 | CCn1cc(C(=O)N2CCOCC2)c(=O)c2cc(S(=O)(=O)N(C)C)ccc21 | inactive
7 | COc1cccc(OC)c1-c1nn2c(-c3cc(-c4ccccc4)n[nH]3)nnc2s1 | 6.31 µM (active)
8 | CCOc1ccc2nc(NC(=O)Nc3ccccc3)sc2c1 | inactive
9 | CCOC(=O)C1CCCN(CC(=O)Nc2c(C(=O)OC)[nH]c3ccc(C)cc23)C1 (stereo not given) | inactive
10 | N#CCc1ccc(NC(=O)/C=C/c2ccc([N+](=O)[O-])o2)cc1 | 10 µM (active)
11 | O=C(COc1ccccc1)Nc1nnc(-c2ccc(Cl)s2)o1 | inactive
12 | Cc1ccc2[nH]c3c(c2c1)CN(C(=O)CN1CCSCC1)CC3 | inactive
13 | N#CC(c1ccccc1)c1ccc(C(=O)c2ccc(F)cc2)cc1 (stereo not given) | inactive
14 | CC(C)N(C(=O)c1sc2cc([N+](=O)[O-])ccc2c1Cl)C(C)C | inactive
15 | Cc1cccc(NC(=S)NCc2ccc3c(c2)cc(C)n3C)c1C | inactive
16 | NC(=O)c1c(NC(=O)CSc2nnc(-c3ccco3)n2-c2ccccc2)sc2c1CCC2 | 5.01 µM (active)
17 | O=C1NC[C@@H](c2ccccc2)OC(=O)[C@@H](Cc2ccc(F)cc2)CC/C=C/C[C@@H]1CC(=O)N(CCO)Cc1ccccc1 | inactive
18 | CCCc1nc(SCC(N)=O)[nH]c(=O)c1CC | inactive
19 | CCOc1ccc(Cn2nnc(C(=O)NCc3ccccc3)c2N)cc1 | inactive
20 | COc1cc(C(=O)OCC(=O)Nc2c(F)c(F)c(F)c(F)c2F)cc(OC)c1OC | inactive

Row | Structure (SMILES) | Potency
21 | Cc1ccc(C)c(OCC(=O)Nc2cc(NC(=O)COc3cc(C)ccc3C)cc(C(=O)O)c2)c1 | 11.2 µM (active)
22 | O=C(CN1CCC(O)CC1)N1c2ccccc2C=Cc2ccccc21 | inactive
23 | O=C(CCc1nc(-c2ccccc2F)no1)NC1CCCCCC1 | inactive
24 | Cn1nc(CC(=O)NCc2ccc(F)cc2)c2ccccc2c1=O | inactive
25 | O=C1NC(=Nc2ccccc2)S/C1=C\C=C\c1ccco1 | 5.62 µM (active)
26 | O=C(N/N=C/C=C/c1ccccc1)c1ccncc1 | inactive
27 | O=C(C[n+]1ccc(C(=O)N/N=C/c2ccc(OCc3ccccc3)cc2)cc1)c1ccccc1 | 8.91 µM (active)
28 | CCCn1c(C)cc(C)c(C#N)c1=O | inactive
29 | CN(c1cccc(NC(=O)Nc2cccc(Cl)c2)c1)S(C)(=O)=O | inactive
30 | C#CCOCCOCCOCCNc1nc(N2CCN(C(=O)CCCCCCCCCCNC(=O)Cn3cc(CCCCCN)nn3)CC2)nc(N2CCN(C(=O)CCCCCCCCCCNC(=O)[C@H]([C@@H](C)CC)n3cc(CCCCCN)nn3)CC2)n1 | inactive
31 | CC1=C(C(=O)OC(C)C)C(C)C(C(=O)OC(C)C)=C(C)N1 | inactive
32 | CCc1cc(C(=O)N=Nc2c(O)[nH]c3ccc([N+](=O)[O-])cc23)c2ccccc2n1 | 11.2 µM (active)
33 | Cc1nc(NC(C)C)c2cnn(CCc3ccccc3)c2n1 | inactive
34 | COc1cccc(N2CCN(C(=O)CN(C)S(=O)(=O)c3ccc4c(c3)CCC(=O)N4)CC2)c1 | inactive
35 | O=C(COC(=O)c1cc(-c2ccc(Cl)s2)nc2ccccc12)NCc1ccco1 | 11.2 µM (active)
36 | Cc1ccc(C=Nc2ccccc2C(N)=O)cc1 | inactive
37 | COc1ccc(/C=C2/SC(=S)N(c3ccc(S(=O)(=O)Nc4nccs4)cc3)C2=O)cc1 | 3.16 µM (active)
38 | Cc1n[nH]c(C)c1S(=O)(=O)N1CCCC(C(=O)Nc2nccs2)C1 (stereo not given) | inactive
39 | Cc1cccc(OCC(=O)Nc2ccc(N3CCCC3)cc2)c1C | 11.2 µM (active)
40 | COc1cc(C(O)P(=O)(OC(C)C)c2ccc(N(C)C)cc2)cc(OC)c1OC (stereo not given) | inactive
